From PubChem BioAssay
An excerpt weighted towards active compounds, which were near 1.4% of everything screened.
MRP1 act: H69AR viability gain despite doxorubicin, primary screen, MRP-1 activator project, H69AR cells, CellTiter-Glo. actives 0.61% (n = 140,000). viability increase, % at 10 µM. AID 799, 2007. viability rescue;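 active = viability gain under doxorubicin at or above a set limit, the compound median plus 3 SD, cut at about 4.7% in these data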;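 also: MRP-1 overexpressing cells given doxorubicin 25 µM after compound pretreatment; 18-22 h compound pretreatment then 72 h with doxorubicin before readout; 0% = doxorubicin-only wells and 100% = vehicle-treated cells without doxorubicin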
sdo1 growth: growth rescue of sdo1-depleted yeast, primary screen, S. cerevisiae, bone marrow failure model. S. cerevisiae sdo1-depleted JHY4D growth rescue, OD600 30 h; active compounds read high; pdr5 snq2 efflux-pump mutant strain. z-score at 10 µM. actives 0.21% (n = 140,000). AID 817, 2007;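 active = z-score above 3 at both the 24 hr and the 30 hr optical density reads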;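 also: z-score against mean and SD of all compound wells on the same plate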
IL1B NFkB pot: enhancers of NFkB p65 translocation in HUVEC – imaging, IL-1B stimulus, high-content imaging, primary screen; activation, % at 2 µM; actives 0.3% (n = 94,000); HUVEC IL-1B NFkB p65 nuclear translocation imaging; AID 819, 2007;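 active = activation above 40%, about the mean plus 3 SD, also judged a hit on visual image review; inconclusive = activation above 40% but not a hit on visual review; inactive = activation not above 40% and no visual hit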;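 also: percent activation is computed from the nuclear over cytoplasmic p65 intensity ratio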
MRP reversal: reversal of MRP1-mediated doxorubicin resistance, primary screen, H69AR cells, doxorubicin co-treatment. H69AR cells + 2 uM doxorubicin, CellTiter-Glo, 72 h. differential viability (reversal), % at 10 µM. actives 0.04% (n = 85,000). AID 602, 2007;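 active = viability drop by adding the cancer drug above about 55%, with treated viability meeting a 40% cutoff, limit read from the data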;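 also: viability without doxorubicin minus viability with 2 µM doxorubicin for each compound; larger differential means the compound sensitizes cells more to doxorubicin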
IL1B NFkB inh: inhibitors of IL-1B driven NFkB p65 nuclear import, primary screen, imaging, HUVEC, IL-1B stimulus, high-content imaging | HUVEC IL-1B NFkB p65 nuclear translocation imaging | inhibition, % at 2 µM | actives 0.43% (n = 94,000);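 active = inhibition above about 30% together with a positive call from visual inspection of the well image, limit read from the data; inconclusive = inhibition above a set limit but visual check negative; inactive = inhibition not above a set limit, visual check negative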;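 also: nuclear over cytoplasmic p65 intensity ratio measured by imaging; 0% = IL-1B stimulated DMSO wells and 100% = unstimulated DMSO wells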
HUVEC tox IL1B: cytotoxicity in IL-1B stimulated HUVEC, primary screen, cytotoxicity control for IL-1B NFkB translocation project, imaging, Hoechst nuclear count, IL-1B stimulus. HUVEC cell count loss. cell count reduction, % at 2 µM. actives 0.41% (n = 94,000). AID 845, 2007;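 active = cell count reduction more than 3 SD above the screen-wide mean, cut at about 70% in these data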;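 also: normalized per plate to untreated control cells as the no-loss baseline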
* = called active by the depositor; ? = inconclusive; . = no result given; [ ] = another dose, or the depositor's remark.

SMILES	MRP1 act	sdo1 growth	IL1B NFkB pot	MRP reversal	IL1B NFkB inh	HUVEC tox IL1B
O=C(c1ccccc1)N(Cc1ccc(F)cc1)Cc1nc2ccccc2c(=O)[nH]1	-3	-0.64	8	-11	-8	-16
Cc1ccc(/C=C2\SC(=S)N(CCC(=O)NNS(=O)(=O)c3ccc(C)cc3)C2=O)cc1	5.7*	-0.71	.	.	.	.
COC(=O)C1(c2ccccc2)NC(c2cccs2)C2C(=O)N(c3ccccc3)C(=O)C21 (stereo not given)	-1	0.05	0	1	0	13
O=C(NCc1ccccc1)C1(c2ccccc2)CCN(S(=O)(=O)c2ccccc2)CC1	0	-0.13	24	0	-24	-77
Cn1c(=O)c2c(nc(CN3CCN(c4ccccc4)CC3)n2Cc2c(F)cccc2Cl)n(C)c1=O	-5	2	-2	60*	2	-15
Cc1ccc(CNC(=O)C2CCCN(S(=O)(=O)c3c(C)noc3C)C2)cc1 (stereo not given)	-4	0.69	6	13	-6	2
CC1=NN(C(=O)COc2ccc(C)c(C)c2)C(O)(c2ccccc2)C1 (stereo not given)	-2	-0.36	.	.	.	.
O=C(COC(=O)c1cccc(Cl)c1)Nc1cc(Cl)ccc1Oc1ccccc1	-3	1.1	.	.	.	.
O=C(CCCOc1ccc(Cl)cc1)Nc1nncs1	-1	0.49	43*	.	-43	-14
O=C(CCl)Nc1cc(-c2ccccc2)nn1-c1ccccc1	-6	-1.8	17	0	-17	88*
CCCCCCC(=O)Nc1ccc(C(=O)N/N=C/c2cccnc2)cc1	9.9*	-0.23	11	.	-11	2
O=C(Nc1ccc(-c2nc3ccccc3s2)c(OC(=O)c2ccccc2)c1)c1ccccc1	-1	-0.1	.	.	.	.
Cc1ccnc(NC(=O)COc2c(C)cc(C)cc2[N+](=O)[O-])c1	-1	-0.36	.	.	.	.
Oc1c(C(c2cccs2)N2CCN(c3cccc(Cl)c3)CC2)sc2ncnn12 (stereo not given)	11*	0.27	.	-23	.	.
O=C(Nc1ccccc1)c1ccn[nH]1	0	0.07	-31	1	31*	19
CCSc1nc(-c2cccnc2)ccc1C#N	-4	-0.2	.	.	.	.
CC1=NN(C(=O)c2ccc(Cn3nc(C)c(Br)c3C)cc2)C(O)(C(F)(F)F)C1 (stereo not given)	5.2*	-0.44	.	.	.	.
CCc1c(C)sc(NC(=O)c2cc(CC(C)C)on2)c1C#N	8.0*	-0.83	39	-20	-39	-6
CC(C)C(=O)c1cc2c(cc1NC(=O)c1cccs1)OCCO2	-3	-1.2	-32	-5	32*	-8
COCCNC(=O)c1cccc(Nc2nc(-c3ccccc3)c3cc(Cl)ccc3n2)c1	0	-0.95	.	.	.	.
CCCCCCCC1CC(CSc2ncn[nH]2)OC1=O (stereo not given)	10*	-0.71	8	9	-8	11
Cc1cccc(-c2c3c(=O)n(C)c(=O)n(C)c3c3c(C)cc(C)nn23)c1	.	.	.	6	.	.
O=C(c1ccccc1)N1CCN(C(=O)c2cc3ccccc3o2)CC1	-2	0.8	16	11	-16	-2
CCOc1ccc(NS(=O)(=O)c2ccc3[nH]cc(C(=O)NC(C)CC)c(=O)c3c2)cc1 (stereo not given)	0	0.69[8.6 µM]	-4	22	4	-15
COc1ccc2c(c1)CCc1sc(NC(=O)c3ccc(C)cc3)nc1-2	4.9*	-0.85	3	6	-3	-25
SMILES	MRP1 act	sdo1 growth	IL1B NFkB pot	MRP reversal	IL1B NFkB inh	HUVEC tox IL1B
Cc1cc(SCC(=O)c2ccc3c(c2)OCO3)nc2ccccc12	0	-1.4	-57	1	57*	-40
Cc1ccc(C(=O)NN2C(=O)C3C4c5ccccc5C(c5ccccc54)C3C2=O)cc1 (stereo not given)	-1	-0.25	.	.	.	.
O=C(OCn1ncc(Br)c(Br)c1=O)c1ccc(F)cc1	-3	-2.8	-20	1	20	7
COc1cccc(-c2nc(CS(=O)CC(=O)NCCCOC(C)C)c(C)o2)c1 (stereo not given)	-3	0.62	-10	20	10	-14
Cc1cc(=O)[nH]c(SCC(=O)Nc2nnc(CC(C)C)s2)n1	0	0.18	-8	7	8	5
CCc1nnc(NC(=O)C2CCCN2S(=O)(=O)c2ccc(F)cc2)s1 (stereo not given)	5.8*	0.85	1	-15	-1	-18
Cc1noc(C)c1CSc1nc2sc(C)c(C)c2c(=O)n1-c1ccccc1	-2	-1.2	-5	5	5	-2
CCN(CC)S(=O)(=O)c1cccc(C(=O)OCC(=O)Nc2ccccc2OC(F)F)c1	-1	-0.88	-43	.	43*	-62
COc1ccc(OCC(=O)N/N=C2\CCc3ccccc32)cc1	-1	0.31	-53	5	53*	3
CC(C)c1onc(C(=O)NCc2ccccc2)c1[N+](=O)[O-]	-4	1.2	.	.	.	.
CCOc1ccc(N(CC(=O)Nc2cccc(OC)c2)S(=O)(=O)c2c(C)noc2C)cc1	-3	-1	-49	0	50*	-18
CN(c1ccc(C(=O)Nc2ccccc2C(=O)N2CCCC2)cc1)S(C)(=O)=O	-3	1.5	0	0	0	82*
CC1=C(C(=O)OCC(Br)(Br)Br)C(c2ccc(Br)cc2)NC(=O)N1CCCC(=O)O (stereo not given)	-2	-0.04	.	.	.	.
O=C(c1cc2ccccc2o1)N1CCN(c2ccccc2Cl)CC1	1	-2.9	-18	6	18	93*
Oc1cc(-c2ccccc2)c2ccccc2c1	-1	-1.9	.	.	.	.
Cn1nc(C(F)(F)F)c(C(=O)Nc2ccc(C(F)(F)F)cc2)c1Cl	6.2*	-0.71	-34	.	?	-30
Cc1ccc(N(C)C(=O)N2CCN(c3ccccn3)CC2)cc1	0	-0.57	67*	12	-67	46
O=C(COc1ccccc1)Nc1ccccc1N1CCN(c2ccc(F)cc2)CC1	-2	2	4	2	-4	27
COC(C#CCCN(C)C)(c1ccccc1)c1ccccc1	-2	0.02	.	.	.	.
O=C(CN1CCN(c2ccccn2)CC1)Nc1ccccc1	-3	1.5	41*	8	-40	-31
Cc1ccc(C(=O)NCCCc2ccccc2)s1	1	-0.54	.	.	.	.
CCC(C)n1c(SCc2ccc([N+](=O)[O-])cc2)nc2ccsc2c1=O (stereo not given)	3	-0.61	.	.	.	.
Cc1csc(NC(=O)CSc2nnc(CCNC(=O)c3cccs3)n2C)n1	-1	-0.2	-99	10	99*	89*
COc1ccccc1NS(=O)(=O)c1cc(NC(=O)/C=C/c2cccs2)ccc1N1CCOCC1	6.0*	-0.15	.	.	.	.
CCN(CC)C(=O)c1ccc2c(c1)nnn2C	0	0.06	.	.	.	.
COc1ccccc1N1CCN(C(=O)c2cc(-c3ccc(Cl)cc3)on2)CC1	1	-0.39	-44	-10	44*	14
